This assay deals with Eukaryotic translation initiation factor 4H (Homo sapiens) (UniProt Q15056). The experiment in a line: eIF4H binding inhibition – biochemical, uHTS, fluorescence polarization, translation initiation inhibitor project, primary screen (AID 2012).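 Note: calls also rest on retests at 20 µM and on dose response follow-up.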 The following applies: eIF4H fluorescence polarization binding assay, stronger effect = higher value.

Out of some 290,000 compounds screened, about 2,700 (0.93%) were called active. The rule behind the calls is not given here. Only a selection was taken, and actives are over-represented in it overall.

Take `COc1ccc(Nc2nc(=O)[nH]nc2C)cc1`: the inhibition (as a rule, the change of the read-out against control, counted positive when it falls) (at 35 µM) was 3.5% (inactive).
The same measure, in the same setting: as for `O=C(CCN1C(=O)[C@@H]2Cc3ccccc3CN2C1=O)NCCc1ccccc1`, the figure is 80.7% (active).
Same read-out and setting: as for `CS(=O)(=O)N1CCc2nc(-c3ccccc3)sc2C1`, the figure is -3.4% (inactive); as for `CN(C)S(=O)(=O)c1cccc(-c2nn(-c3ccccc3)cc2/C=C2\SC(=S)N(CC(=O)O)C2=O)c1`, 47.3% (inactive).
`Cc1ccc(-n2c(C)cc(/C=N/Nc3ccc([N+](=O)[O-])cn3)c2C)c(C)c1`: the inhibition (at 35 µM) was 6.6% (inactive).
On to `CCOC(=O)N1CC=C2C(C#N)=C(N)C(C#N)(C#N)[C@H](c3cccs3)[C@H]2C1`, for which the inhibition (at 35 µM) is 63.3% (active).
On the same count and under the same terms, with `Cc1ccc(NS(=O)(=O)c2ccc(F)cc2)nc1` the figure was -7.9% (inactive); with `C=CCn1c(SCc2csc(C)n2)nc2scc(-c3ccc(C)o3)c2c1=O`, 4.9% (inactive); with `Cc1cc(OC(=O)c2c(Cl)cccc2Cl)nc(C)n1`, -11.4% (inactive).
On the same count and under the same terms, with `COc1ccc(CC(NC(C)=O)C(=O)NC2CCN(C(=O)c3ccc(Cl)cc3)CC2)cc1` (stereo not given) the figure was -0.5% (inactive).
Consider `CN1/C(=C\C=C2\N=C(c3ccc(F)cc3)OC2=O)C(C)(C)c2ccccc21`, for which the inhibition is 128% (active) (at 35 µM) and 97% (confirmation average, at 20 µM).
As to `COC(=O)c1cc(CNC(=O)CC(C)c2ccccc2)ccc1OC` (stereo not given), the inhibition (at 35 µM) is -2% (inactive).
Still for that read-out and setting: with `CC(Cc1ccccc1)C(=O)N(C)Cc1ccccc1` (stereo not given) the figure was -2.7% (inactive); with `COc1ccc(C(C)NC(=S)NC2CCCCC2)cc1OC` (stereo not given), -7.9% (inactive); with `CCOC(=O)c1c(C)[nH]c2c1-c1ccccc1C(=O)C2=O`, -11% (inactive).
The same measure, in the same setting: as for `Cc1cccnc1CC(C)NC(=O)c1cc(COc2cncc(Cl)c2)on1` (stereo not given), the figure is -1% (inactive); as for `Cc1cc2occ(CC(=O)NNC(=O)c3ccccc3F)c2cc1C`, -3% (inactive); as for `O=C(NC1CCCC1)C(=O)c1c[nH]c2ccccc12`, -6.1% (inactive).
The same measure, in the same setting: as for `C=CCN1C(=O)C2(OCCCO2)c2cccc(Cl)c21`, the figure is 0.1% (inactive).
`CCCc1ccc(OCC(O)CN2CCN(CCO)CC2)cc1` (stereo not given): the inhibition (at 35 µM) is -2.4% (inactive).
On the same count and under the same terms, with `c1ccc(C2=Nc3cccc4cccc(c34)N2)cc1` the figure was -0.5% (inactive); with `CC(=O)NCCNC(=O)c1cc(-c2cccc3ccccc23)nc2ccccc12`, 0.8% (inactive); with `CC1CCC2(CC1)NC(=O)N(CC(=O)c1ccc3c(c1)OCO3)C2=O` (stereo not given), -5.1% (inactive).
Same read-out and setting: with `Cc1ccc(S(=O)(=O)N2CCC(Oc3ccc(-n4cnnn4)cc3)CC2)cc1` the figure was 1.6% (inactive); with `COc1ccc(N(CC(=O)NCCSCc2cccc(Cl)c2)S(C)(=O)=O)cc1`, -10.9% (inactive).
As to `O=C(CCN1C(=O)[C@@H]2Cc3ccccc3CN2C1=O)NCc1ccccc1`, for the setting “at 35 µM”, the inhibition is -0.5% (inactive).
Same read-out and setting: as for `COc1ccccc1OCc1ccc(C(=O)N2CCN(C)CC2)o1`, the figure is 0.9% (inactive).
Turning to `COc1ccc(S(=O)(=O)N2CCOC2CNC(=O)C(=O)NCc2ccc(F)cc2)cc1` (stereo not given), the inhibition (at 35 µM) was -9.2% (inactive).
Still for that read-out and setting: as for `CCC(NC(=O)C1CCCC1)c1ccc(C)cc1` (stereo not given), the figure is -4.3% (inactive).
As to `CCN(C(=O)COC(=O)c1cc(S(=O)(=O)N2CCc3ccccc32)ccc1OC)C1CCS(=O)(=O)C1` (stereo not given), the inhibition (at 35 µM) is 3.9% (active) and the inhibition (confirmation average, at 20 µM) amounted to 71.9%.
In the case of `C=CCOc1ccc(C(=O)Nc2ccccc2C(=O)N2CCCC2)cc1`, where the note is “at 35 µM”, the inhibition is 0.5% (inactive).
The same measure, in the same setting: with `Cc1ccc(C)c(N2CCN(C(=O)CCCCCn3c(=S)[nH]c4ccc(N5CCOCC5)cc4c3=O)CC2)c1` the figure was 1.4% (inactive); with `COc1ccc(OC)c(S(=O)(=O)n2c([N+](=O)[O-])cnc2C)c1`, -9.3% (inactive).
`O=C(N/N=C\C1CC=CCC1)c1ccc(Br)o1` (stereo not given): where the note is “at 35 µM”, the inhibition was -1.2% (inactive).
On to `Cc1c(C2=CCN(S(=O)(=O)c3ccc(Cl)cc3)CC2)c2ccccc2n1C`, for which the inhibition is 91.5% (active) (at 35 µM) and 99.6% (confirmation average, at 20 µM).
With `O=C(NCCCc1ccccc1)C(=O)NCC1OCCN1S(=O)(=O)c1ccccc1` (stereo not given), under “at 35 µM”, the inhibition is -4.1% (inactive).
Regarding `CC1CN(C(=O)c2ccccc2NS(=O)(=O)c2cccc([N+](=O)[O-])c2)CC(C)O1` (stereo not given), the inhibition was -0.3% (active) (at 35 µM) and 95.9% (confirmation average, at 20 µM).
`O=c1nc(N/N=C/c2ccco2)cn[nH]1`: the inhibition was 76.3% (active) (at 35 µM) and 73.4% (confirmation average, at 20 µM).
Turning to `O=C(CCC(=O)n1ncc2ccccc21)NCc1ccccc1Cl`, under “at 35 µM”, the inhibition was -5.2% (inactive).
On the same count and under the same terms, with `CC(C)OC(=O)c1ccc(COc2ccc3ccc(=O)oc3c2)o1` the figure was 1.1% (inactive); with `CC(=O)c1cnc(SCCN2C(=O)c3ccccc3C2=O)nc1C`, -11.9% (inactive).
Same read-out and setting: as for `Cc1cc(=O)oc(C)c1C(=O)Nc1cnc2ccccc2c1`, the figure is 78.6% (active); as for `CCOc1ccc(N(CC(=O)NCCOc2ccccc2OC)S(=O)(=O)c2ccccc2)cc1`, -3.8% (inactive); as for `COCc1ccc(CN2CCC(Oc3ccc(C(=O)NCc4ccccn4)cc3)CC2)o1`, -2.5% (inactive).
Still for that read-out and setting: as for `COc1ccc(/C=N/NC(=O)c2cccc(C(F)(F)F)c2)cc1`, the figure is -2.2% (inactive).
As for `CC(=O)N1c2ccc(S(=O)(=O)N(C)CC(=O)N(C)Cc3ccccc3)cc2CC1C` (stereo not given), where the note is “at 35 µM”, the inhibition was 2.8% (inactive).
For the compound `O=c1nc2s/c(=C\c3ccco3)c(=O)n2nc1Cc1ccccc1`, the inhibition (at 35 µM) is 96.4% (active).
Still for that read-out and setting: as for `Cn1c(=O)n(C)c2cc(C(=O)Nc3ccc4c(c3)OCO4)ccc21`, the figure is -6.6% (inactive).
Same read-out and setting: as for `CN(Cc1ccccc1)C(=O)c1ccc(NC2=NC3CS(=O)(=O)CC3S2)cc1` (stereo not given), the figure is -7.2% (inactive); as for `O=c1ccn(Cc2ccccc2Cl)cc1`, -2.8% (inactive); as for `COc1ccc(NC(=O)CN(C)C(=O)CNC(=O)C2CCCCC2)cc1`, -4% (inactive).
Consider `CCCOc1ccc(/C=N/NC(=O)C2CC2)c(OCCC)c1`, for which, under “at 35 µM”, the inhibition was -12.1% (inactive).
Still for that read-out and setting: as for `CCc1ccc(NC(=O)CN2CCC(C(=O)c3ccc(OC)cc3)CC2)cc1`, the figure is -2.2% (inactive).
Take `NC(=O)c1c(Nc2nc3c(F)cccc3s2)sc2c1CCCC2`: the inhibition is 72.6% (active) (at 35 µM) and 99.1% (confirmation average, at 20 µM).
For the compound `COc1ccc(-c2csc(NC3OC(=O)c4ccccc43)n2)cc1` (stereo not given), under “at 35 µM”, the inhibition was 2.1% (inactive).
For `COc1ccc(C(C)=O)cc1CSc1nc2nc(C)cc(C)n2n1`, for the setting “at 35 µM”, the inhibition is 1.9% (inactive).
In the case of `O=C(OCc1cc(Cl)ccc1OC(F)F)c1cccnc1`, the inhibition is 54.6% (active) (at 35 µM) and 83.8% (confirmation average, at 20 µM).
For `CC(Oc1ccccc1)C(=O)Nc1c2c(nn1-c1ccccc1)CS(=O)C2` (stereo not given), the inhibition (at 35 µM) was -8.2% (inactive).
On the same count and under the same terms, as for `COc1ccc(C)cc1-n1nnnc1SCC(=O)c1cc(C)n(Cc2ccco2)c1C`, the figure is 64.8% (active); as for `C=CCNC(=O)CSc1nc2scc(-c3ccco3)c2c(=O)n1CC=C`, 49.9% (inactive).
Still for that read-out and setting: as for `COc1ccc(-c2nnc3n2CCCCC3)cc1`, the figure is -12.1% (inactive); as for `Cc1cc2ccccn2c1C(=O)c1cccc(F)c1`, -9.7% (inactive); as for `CC1=C(C(=O)Nc2ccccc2)C(c2ccco2)C(C#N)=C(SCC(N)=O)N1` (stereo not given), 10.9% (inactive).
With `CCN(CC(=O)NCc1cccs1)C(=O)c1cccc(S(=O)(=O)Nc2ccccc2OC)c1`, the inhibition is, setting by setting: (at 35 µM) 35.7% (active); (confirmation average, at 20 µM) 53.9%.
Turning to `O=C(O)CCCC(=O)N1N=C(c2ccco2)CC1c1ccco1` (stereo not given), the inhibition (at 35 µM) is 7.4% (inactive).
The same measure, in the same setting: as for `COc1ccccc1NC(=S)N1CCN(c2ccc(F)cc2)CC1`, the figure is -0.9% (inactive).
As for `CCOC(=O)CSc1nc(N2CCOCC2)c2c(c1C#N)CC(C(C)C)OC2` (stereo not given), under “at 35 µM”, the inhibition was -6.3% (inactive).
The same measure, in the same setting: as for `Cc1c(CCC(=O)O)c(=O)oc2cc3occ(-c4ccccc4)c3cc12`, the figure is 14.4% (inactive); as for `CNC(=S)N1CCC(NC(=O)C(Cc2ccc(F)cc2)NC(C)=O)CC1` (stereo not given), 63.8% (active).
For the compound `O=C(O)c1cc(S(=O)(=O)NC2CCCc3ccccc32)ccc1O` (stereo not given), the inhibition (at 35 µM) was -2.4% (inactive).
With `COc1ccccc1CNC(=O)COc1ccc(C)nc1[N+](=O)[O-]`, the inhibition (at 35 µM) is -3.5% (inactive).
For the compound `COCC(C)n1c(C)cc(C(=O)COc2ccc(C)nc2[N+](=O)[O-])c1C` (stereo not given), the inhibition was 70.1% (active) (at 35 µM) and 70.5% (confirmation average, at 20 µM).
In the case of `CS(=O)(=O)c1ccc2c(c1)SC1=NC(=O)/C(=C/c3ccco3)C(=N)N12`, the inhibition (at 35 µM) is 93.9% (active).
On the same count and under the same terms, as for `Nc1nc(-c2ccccc2)cc(-c2ccccc2)n1`, the figure is 0.4% (inactive).
The same measure, in the same setting: as for `CCC(C)[C@H](NC(=O)N1CCn2c1nc1ccccc12)C(=O)NCc1ccc(OC)cc1` (stereo not given in full), the figure is -4.4% (inactive); as for `Cc1cc(C)c2nc(NC(=O)C3CCCO3)sc2c1` (stereo not given), -3.8% (inactive); as for `CC(=O)N1CCN(c2ccccc2NC(=S)NC(=O)c2cc3ccccc3o2)CC1`, -11.7% (inactive).
For the compound `COCC1CCN(C(=O)C2CCC(=O)N(Cc3cccc(C(F)(F)F)c3)C2)CC1` (stereo not given), the inhibition (at 35 µM) is -2.7% (inactive).
Still for that read-out and setting: as for `Cc1ccccc1C(=O)N1CCC(C(=O)Oc2ccc(C#N)cc2)CC1`, the figure is -15.9% (inactive).
As to `O=C(Cc1ccccc1)n1nc(-c2ccccc2)nc1NCc1ccco1`, the inhibition (at 35 µM) is -6.8% (inactive).
On the same count and under the same terms, with `COc1ccc(Nc2ncnc3ccc(Br)cc23)c(OC)c1` the figure was -9.9% (inactive); with `Cc1ccc(O)c(NC(=O)c2cc(-c3ccco3)on2)c1`, -14.1% (inactive).
For the compound `O=C(NCc1cccnc1)c1ccccc1NC(=O)c1c(F)cccc1F`, the inhibition (at 35 µM) is -10.7% (inactive).
On the same count and under the same terms, with `COCCn1cnc2c1c(=O)n(CC(=O)NN)c(=O)n2Cc1ccccc1` the figure was -8.7% (inactive); with `Cc1cc(=O)[nH]c(=S)[nH]1`, 2.4% (inactive); with `CCCNC(=O)CCc1c(C)nc2c(c(C)nn2-c2ccccc2)c1C`, -1.8% (inactive).
Still for that read-out and setting: as for `c1ccc(CCC2=NCCn3cccc32)cc1`, the figure is 61.9% (active); as for `COc1ccc(NS(=O)(=O)c2cc(NC(=O)/C=C/c3cc(OC)c(OC)c(OC)c3)ccc2N2CCCCC2)cc1`, -7.6% (inactive); as for `O=C(c1cc(=O)c2ccccc2o1)N1CCN(c2ccccc2)CC1`, 1.2% (inactive).
As for `CC(C)n1c(COc2ccccc2)nc2ccccc21`, the inhibition (at 35 µM) was -1.5% (inactive).
Same read-out and setting: with `COc1ccc(CN2CCN(C(=O)CCC(=O)Nc3nnc(C(C)C)s3)CC2)cc1F` the figure was -7.1% (inactive); with `COc1cc2c(cc1OC)CN(C(=O)c1cc(S(=O)(=O)N3CCCCC3)ccc1Cl)CC2`, -13.7% (inactive).
The same measure, in the same setting: with `Cc1cc(=O)oc(C)c1C(=O)NCc1ccc(F)cc1` the figure was 0.5% (inactive); with `COc1ccc(Cl)cc1NC(=O)CCS(=O)(=O)c1cc2c(cc1C)NC(=O)CO2`, 3.9% (inactive).
As for `Cn1cccc1/C=N/NC(=O)c1ccc(OC(F)(F)C(F)F)cc1`, the inhibition was 9.7% (active) (at 35 µM) and 56.1% (confirmation average, at 20 µM).
